From PubChem BioAssay
Sampled rows, rich in hits. Any-hit rate of the full collection: about 2.2%.
aSyn yeast inh – qHTS of alpha-syn Inhibitors. Potency, µM (highest dose often 46.1 µM), inactives show top-dose growth rescue (activation), usual class: activators. AID 652106, 2013. Yeast expressing alpha-synuclein, growth rescue, BacTiter-Glo, 24 h. 370,000 compounds, 0.14% hits; also: % of control where 0% means no effect; nearly all actives have a fitted effect of over 65% in size
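Rescue of yeast growth: cells expressing toxic alpha-synuclein, induced in galactose at OD600 0.02, incubated with compound 24 h at 30 C. ATP luminescence quantified growth; inhibitors of toxicity appear as activators.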
Mito fusion act – qHTS Assay for Small Molecule Inhibitors of Mitochondrial Division or Activators of Mitochondrial Fusion. Potency, µM (series often up to 46.1 µM), for inactives: at the top dose growth rescue (activation), actives largely listed as activators. 320,000 compounds, 0.23% hits. AID 485298, 2010. S. cerevisiae fusion-defective mutant growth rescue, CellTiterGlo 48 h; also: % of control where 0% means no effect; nearly all actives have a fitted effect of over 45% in size
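Read-out: ATP-based luminescence (CellTiterGlo, 10 min ambient) reporting growth of fusion-defective ts yeast after 48 hours at 37C on glycerol/ethanol YPEG medium in the presence of compound.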
FUS yeast rescue – qHTS for Suppressors of FUS Proteinopathy: Primary screen using FUS-linked yeast assay. 390,000 compounds, 0.24% hits. S. cerevisiae FUS-expressing, growth rescue, OD600, 24 h. Potency, µM (doses to about 76.6 µM), usual class: activators;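 also: plate controls were DMSO vehicle for no effect and reference control for full effect; nearly all actives have a fitted effect of over 55% in size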
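Cultures pregrown in 2.5% raffinose medium are shifted to minimal medium containing 2% galactose to express toxic FUS. Compounds are tested at several concentrations. After 24hr at 30C, growth is quantified at 600 nm absorbance.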
Abeta yeast res – qHTS for compounds that reverse cellular toxicity of Amyloid beta (A-beta) peptide in yeast: Primary Screen; AID 1347071, 2019; Potency, µM (highest dose often 46.1 µM), most hits filed as activators; 410,000 compounds, 0.063% hits; yeast expressing A-beta42, growth rescue, OD600, 48 h; response scale: 0% DMSO, 100% iron-clioquinol control; also: nearly all actives have a fitted effect of over 55% in size
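Growth rescue measured by 600 nm absorbance after 48 h yeast culture at 30 C with compound. Values normalized between DMSO and an equimolar ferric chloride plus clioquinol control.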
TDP43 rescue – qHTS of TDP-43 Inhibitors; TDP-43 expressing yeast growth rescue, BacTiter-Glo, 24 h; Potency, µM (top dose mostly 46.1 µM), for inactives: at the top dose growth rescue (activation), actives largely listed as activators; 410,000 compounds, 1.8% hits; AID 652104, 2013; also: % of control where 0% means no effect; nearly all actives have a fitted effect of over 50% in size
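Galactose-induced TDP-43 yeast, OD600=0.02, compound pinned; 24 hr, 30 deg C; BacTiter-Glo luminescence for growth. Inhibitors of TDP-43 toxicity read as activators.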
The depositor's hits bear a star; ! = a repeat was not active. Calls follow the shape of the dose curve; as a rule, active = well fitted curve in the direction sought with a large enough effect; inconclusive = small, poorly fitted or top-dose-only effect, or another doubt; inactive = no such curve, though single readings can be large; an effect the other way counts as inactive or inconclusive. Potency is read from the fitted curve at half-maximal effect.

COc1ccc(C(=O)C2(C(=O)NCc3ccccc3)CC(c3ccccc3C(F)(F)F)=NO2)cc1 (stereo not drawn) was read as FUS yeast rescue inactive.
Cc1cc(C)c(C#N)c(Sc2nc(C)c([N+](=O)[O-])c(C)c2C#N)n1 was read as aSyn yeast inh -14%, FUS yeast rescue inactive, Abeta yeast res inactive and TDP43 rescue 20µM*.
`COc1cc2c(cc1OC)C(C)N(C(=O)c1sccc1C)CC2` (stereo not drawn) gave aSyn yeast inh -19%, Mito fusion act 1%, FUS yeast rescue inactive, Abeta yeast res inactive and TDP43 rescue inconclusive.
CCC(CC)c1nn2c(=O)cc(COc3ccc(NC(=O)c4ccccc4Cl)cc3)nc2s1 was read as FUS yeast rescue inactive, Abeta yeast res inactive and TDP43 rescue 0%.
For CCNc1nc(N)c(C(=O)c2ccc(Cl)s2)s1 the results were aSyn yeast inh 9%, Mito fusion act 1%, FUS yeast rescue inactive, Abeta yeast res inactive and TDP43 rescue 13µM*.
`Fc1ccc(CCNc2ncnc3nc[nH]c23)cc1` gave aSyn yeast inh 5%.
COc1ccc(N2CCN(S(=O)(=O)c3ccc(Br)s3)CC2)cc1 was read as Mito fusion act 4.5µM*, FUS yeast rescue inactive, Abeta yeast res inactive and TDP43 rescue -5%.
Screening CCOC(=O)C1=C(Cc2ccc(OC)cc2)C(=O)c2ccccc2C1=O returned aSyn yeast inh 20%, Mito fusion act 4%, FUS yeast rescue inactive, Abeta yeast res inactive and TDP43 rescue 13µM*.
`C=C1C=C(C)n2ncc(C(=O)Nc3ccc(NC(C)=O)c(Cl)c3)c2N1` gave aSyn yeast inh -4%.
For O=C(COC(=O)c1ccc2ncsc2c1)NCc1ccccc1Cl the results were aSyn yeast inh 23%, FUS yeast rescue inactive, Abeta yeast res inactive and TDP43 rescue 20µM*.
`CCCCCCCCn1cc(C(C)=O)c(=O)[nH]c1=O` gave aSyn yeast inh 6%, Mito fusion act 10%, FUS yeast rescue inactive, Abeta yeast res inactive and TDP43 rescue 13µM*.
Cc1ccc(C)n1NC(=O)c1ccc(O)cc1 was read as aSyn yeast inh 6%, Mito fusion act 1%, FUS yeast rescue inactive, Abeta yeast res inactive and TDP43 rescue -15%.
For CC1CCN(C(=S)SCc2nc(N)nc(Nc3ccccc3)n2)CC1 the results were aSyn yeast inh 11%, Mito fusion act 10%, FUS yeast rescue inconclusive, Abeta yeast res 22µM* and TDP43 rescue inconclusive.
Screening Cc1ccc(-c2cc(=O)[nH][nH]2)c(C)c1 returned aSyn yeast inh -8%, Mito fusion act -2%, FUS yeast rescue inactive, Abeta yeast res inactive and TDP43 rescue -4%.
For COC(=O)N[C@@H]1C[C@H]2[C@@H]3CC[C@H]4C[C@@H](OC)CC[C@]4(C)[C@H]3CC[C@@]12C the results were aSyn yeast inh -18%, Mito fusion act -18%, FUS yeast rescue inactive, Abeta yeast res inactive and TDP43 rescue 28µM*.
COC(=O)c1cc(-c2cc(Cl)ccc2OC)c(=O)n2c1CCC2 was read as FUS yeast rescue inactive.
Screening CN(C)c1ccc(/C=C/c2ccnc3ccc(Br)cc23)cc1 returned aSyn yeast inh 5%.
For O=C(NCCc1csc(-c2ccc(C(F)(F)F)cc2)n1)c1cccs1 the results were aSyn yeast inh -14%, Mito fusion act 29%, FUS yeast rescue inconclusive, Abeta yeast res inactive and TDP43 rescue 22µM*.
COc1cc(OC)c(OC)cc1CNCCCSc1nnnn1C was read as FUS yeast rescue inactive, Abeta yeast res inactive and TDP43 rescue inconclusive.
Screening Cc1ccc(C)c(N2CCN(C(=O)c3cc4ccc5cccnc5c4[nH]3)CC2)c1 returned FUS yeast rescue inconclusive, Abeta yeast res inactive and TDP43 rescue 13µM*.
Screening O=C(COc1ccccc1Cl)Nc1nc2c(s1)CCCC2 returned FUS yeast rescue inactive, Abeta yeast res inactive and TDP43 rescue 11µM*.
Screening CCCCN(CCCC)C1=C(C(=O)c2ccccc2)N(C)S(=O)(=O)c2ccccc21 returned aSyn yeast inh 16µM*, FUS yeast rescue inactive, Abeta yeast res inactive and TDP43 rescue 6%.
Screening O=c1c2cc3cc(Cl)ccc3nc2ncn1Cc1ccc(Oc2ccccc2)cc1 returned FUS yeast rescue inactive.
`Nc1nc2ccc(OC(F)(F)F)cc2s1` gave Mito fusion act 3.3µM*!, FUS yeast rescue inactive, Abeta yeast res inactive and TDP43 rescue 13µM*.
`O=C(NCc1nc2ccccc2[nH]1)C1=C[C@H](c2ccc(C(F)(F)F)cc2)C[C@H](OCc2ccc(CO)cc2)O1` gave aSyn yeast inh -11%, Mito fusion act 7%, FUS yeast rescue 25µM*, Abeta yeast res inactive and TDP43 rescue -1%.
For Cc1noc(C)c1COC(=O)Cc1ccc(Cl)c(Cl)c1 the results were aSyn yeast inh 25%, Mito fusion act -3%, FUS yeast rescue inactive, Abeta yeast res inactive and TDP43 rescue 10µM*.
Screening COc1cccc(C2c3[nH]c4ccccc4c3C[C@H]3C(=O)N(C4CC4)CC(=O)N23)c1 (stereo partly drawn) returned aSyn yeast inh 0%, Mito fusion act -10%, FUS yeast rescue inactive, Abeta yeast res inactive and TDP43 rescue 21%.
Screening CCc1cc2c(cc3c(=O)n(CC(=O)NC4CCC(C)CC4)nc(CC)n32)s1 (stereo not drawn) returned FUS yeast rescue inactive, Abeta yeast res inactive and TDP43 rescue 18%.
Cc1cc(C)nc(NC(=O)c2ccc(C)c([N+](=O)[O-])c2)n1 was read as aSyn yeast inh 13%, Mito fusion act 0%, FUS yeast rescue inactive, Abeta yeast res inactive and TDP43 rescue 0%.
`Cc1cccc(NC(=O)CCn2nc(-c3ccccc3)c3ccccc3c2=O)c1` gave Mito fusion act 3%, FUS yeast rescue inconclusive, Abeta yeast res inactive and TDP43 rescue 20µM*.
